Test results as given in PubChem BioAssay (Tox21).
Several values for one entry are separate records, joined by “and”; a condition that tells them apart may be missing. Equal values may be shown once. Records with an inconclusive call do not appear. A call without a number means that no potency is given here. More than one record can exist for a structure, and the calls need not agree. Activity calls are given as the source filed them. Unless noted, calls follow the shape of the dose curve; as a rule, active = well fitted curve in the direction sought with a large enough effect in the repeat runs; inconclusive = weak or mixed curves; inactive = no such curve, though single readings can be large; an effect the other way counts as inactive or inconclusive.

test system: not listed separately; assay: qHTS assay to identify small molecule antagonists of the retinoid-related orphan receptor gamma (ROR-gamma) signaling pathway - cell viability counter screen (AID 1159520); conditions: Tet-on RORgamma CHO cells viability, ATP luminescence, 16 h; series mostly up to 92.4 µM; also: nearly all actives have a fitted effect of over 50% in size; also: potency is read from the fitted curve at half-maximal effect
How it was run: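 Tet-on ROR gamma CHO cells (1,000/well) were plated 4 hr, given compounds in DMSO for 2 hr at 37 C, then induced with 1 uM final doxycycline for 16 hr. Viability was read as ATP by CellTiter-Glo luminescence after 30 min.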

Compound | Potency
Cc1cc(Cl)ccc1OCC(=O)O | inactive
CNC | inactive
C[C@]12CCC(=O)C=C1CC[C@@H]1[C@@H]2CC[C@]2(C)C(=O)CC[C@@H]12 | inactive
O=C(O)c1nc(Cl)ccc1Cl | inactive
CCn1cc[n+](C)c1C | inactive
CCC[N+]1(C)CCCC1 | inactive
COCC(=O)N(c1c(C)cccc1C)C(C)C(=O)OC (stereo not drawn) | inactive
CC[N+](CC)(CC)CC | inactive
CCCn1cc[n+](C)c1 | inactive
O=C(O)CCl | inactive
C[N+](C)(C)Cc1ccccc1 | inactive
CCCC[n+]1ccccc1C | inactive
CCC(=O)C(CC(C)N(C)C)(c1ccccc1)c1ccccc1 (stereo not drawn) | inactive
CCCC[n+]1ccccc1 | inactive
Oc1cccc2cccnc12 | 3.44 µM (active) and inactive
CCOP(=S)(OCC)Oc1ccc2c(C)c(Cl)c(=O)oc2c1 | inactive

Compound | Potency
Nc1ccc(Cl)cc1 | inactive
Cc1cc(-c2ccc(N)c(C)c2)ccc1N | inactive
CCCCCC[n+]1ccccc1 | inactive
Nc1ccc(-c2ccc(N)cc2)cc1 | inactive
C1CCC(NC2CCCCC2)CC1 | inactive
OCCOc1ccccc1 | inactive
CCCC[N+]1(C)CCCC1 | inactive
Nc1ccccc1 | inactive
Cc1cc(Cl)ccc1N | inactive
CCCCCCn1cc[n+](C)c1 | inactive
O=c1[nH]c(=O)n(Cl)c(=O)n1Cl | inactive
COc1ccc(N)cc1 | inactive
O=P1(N(CCCl)CCCl)NCCCO1 (stereo not drawn) | inactive
COc1ccccc1N | inactive
O=[N+]([O-])c1ccccc1O | inactive
COP(=O)(OC)OC=C(Cl)Cl | inactive

biological target: Nuclear receptor ROR-gamma (Homo sapiens) (UniProt P51449); assay: qHTS assay to identify small molecule antagonists of the retinoid-related orphan receptor gamma (ROR-gamma) signaling pathway (AID 1159521; also: nearly all actives have a fitted effect of over 50% in size; also: potency is read from the fitted curve at half-maximal effect); conditions: Tet-on RORgamma CHO cells, RORE-luciferase, 16 h; series mostly up to 92.4 µM
How it was run: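 CHO Tet-on RORγ, RORE-luc reporter. Cpd 2 h pre-incubation, then dox hyclate 1 uM final, 16 h, 37 C/5% CO2. ONE-Glo luminescence; decrease = antagonist.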

Compound | Potency
Cc1cc(Cl)ccc1OCC(=O)O | inactive
CNC | inactive
C[C@]12CCC(=O)C=C1CC[C@@H]1[C@@H]2CC[C@]2(C)C(=O)CC[C@@H]12 | 23.9 µM (active) and inactive
O=C(O)c1nc(Cl)ccc1Cl | inactive
CCn1cc[n+](C)c1C | inactive
CCC[N+]1(C)CCCC1 | inactive
COCC(=O)N(c1c(C)cccc1C)C(C)C(=O)OC (stereo not drawn) | inactive
CC[N+](CC)(CC)CC | inactive
CCCn1cc[n+](C)c1 | inactive
O=C(O)CCl | inactive
C[N+](C)(C)Cc1ccccc1 | inactive
CCCC[n+]1ccccc1C | inactive
CCC(=O)C(CC(C)N(C)C)(c1ccccc1)c1ccccc1 (stereo not drawn) | 48.8 µM (active)
CCCC[n+]1ccccc1 | inactive
Oc1cccc2cccnc12 | 774 nM (active) and 864 nM (active) and inactive
CCOP(=S)(OCC)Oc1ccc2c(C)c(Cl)c(=O)oc2c1 | inactive

Compound | Potency
Nc1ccc(Cl)cc1 | inactive
Cc1cc(-c2ccc(N)c(C)c2)ccc1N | inactive
CCCCCC[n+]1ccccc1 | inactive
Nc1ccc(-c2ccc(N)cc2)cc1 | inactive
C1CCC(NC2CCCCC2)CC1 | inactive
OCCOc1ccccc1 | inactive
CCCC[N+]1(C)CCCC1 | inactive
Nc1ccccc1 | inactive
Cc1cc(Cl)ccc1N | inactive
CCCCCCn1cc[n+](C)c1 | inactive
O=c1[nH]c(=O)n(Cl)c(=O)n1Cl | inactive
COc1ccc(N)cc1 | inactive
O=P1(N(CCCl)CCCl)NCCCO1 (stereo not drawn) | inactive
COc1ccccc1N | inactive
O=[N+]([O-])c1ccccc1O | inactive
COP(=O)(OC)OC=C(Cl)Cl | inactive

test system: not listed separately; assay: qHTS assay to identify small molecule agonists of the AP-1 signaling pathway - cell viability counter screen (AID 1159525; calls by dose curve; also: nearly all actives have a fitted effect of over 55% in size; also: potency is read from the fitted curve at half-maximal effect); conditions: ME-180 AP-1-bla cells viability, ATP luminescence, 5 h; series mostly up to 76.8 µM
How it was run: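 Each titration point was normalised to DMSO and tetra n-octyl ammonium bromide controls. The read was Cell Titer Glo luminescence after 30 min at RT, following 5 h compound exposure of ME-180 AP-1-bla cells at 37 °C.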

Compound | Potency
Cc1cc(Cl)ccc1OCC(=O)O | inactive
C[C@]12CCC(=O)C=C1CC[C@@H]1[C@@H]2CC[C@]2(C)C(=O)CC[C@@H]12 | inactive
O=C(O)c1nc(Cl)ccc1Cl | inactive
CCn1cc[n+](C)c1C | inactive
CCC[N+]1(C)CCCC1 | inactive
COCC(=O)N(c1c(C)cccc1C)C(C)C(=O)OC (stereo not drawn) | inactive
CCCn1cc[n+](C)c1 | inactive
O=C(O)CCl | inactive
C[N+](C)(C)Cc1ccccc1 | inactive
CCCC[n+]1ccccc1 | inactive
Oc1cccc2cccnc12 | 1.23 µM (active) and inactive
CCOP(=S)(OCC)Oc1ccc2c(C)c(Cl)c(=O)oc2c1 | inactive
Cc1cc(Cl)ccc1N | inactive
O=c1[nH]c(=O)n(Cl)c(=O)n1Cl | inactive
COc1ccc(N)cc1 | inactive
O=[N+]([O-])c1ccccc1O | inactive
COP(=O)(OC)OC=C(Cl)Cl | inactive

test system: not listed separately; assay: qHTS assay to identify small molecule agonists of the AP-1 signaling pathway (AID 1159526; calls by dose curve); conditions: ME-180 (cervical carcinoma) AP-1-bla reporter, beta-lactamase FRET ratio, 5 h; series mostly up to 76.8 µM

Compound | Potency
Cc1cc(Cl)ccc1OCC(=O)O | inactive
CNC | inactive
C[C@]12CCC(=O)C=C1CC[C@@H]1[C@@H]2CC[C@]2(C)C(=O)CC[C@@H]12 | inactive
O=C(O)c1nc(Cl)ccc1Cl | inactive
CCn1cc[n+](C)c1C | inactive
CCC[N+]1(C)CCCC1 | inactive
COCC(=O)N(c1c(C)cccc1C)C(C)C(=O)OC (stereo not drawn) | inactive
CC[N+](CC)(CC)CC | inactive
CCCn1cc[n+](C)c1 | inactive
O=C(O)CCl | inactive
C[N+](C)(C)Cc1ccccc1 | inactive
CCCC[n+]1ccccc1C | inactive
CCC(=O)C(CC(C)N(C)C)(c1ccccc1)c1ccccc1 (stereo not drawn) | inactive
CCCC[n+]1ccccc1 | inactive
Oc1cccc2cccnc12 | inactive
CCOP(=S)(OCC)Oc1ccc2c(C)c(Cl)c(=O)oc2c1 | inactive

Compound | Potency
Nc1ccc(Cl)cc1 | inactive
Cc1cc(-c2ccc(N)c(C)c2)ccc1N | inactive
CCCCCC[n+]1ccccc1 | inactive
Nc1ccc(-c2ccc(N)cc2)cc1 | inactive
C1CCC(NC2CCCCC2)CC1 | inactive
OCCOc1ccccc1 | inactive
CCCC[N+]1(C)CCCC1 | inactive
Nc1ccccc1 | inactive
Cc1cc(Cl)ccc1N | inactive
CCCCCCn1cc[n+](C)c1 | inactive
O=c1[nH]c(=O)n(Cl)c(=O)n1Cl | inactive
COc1ccc(N)cc1 | inactive
O=P1(N(CCCl)CCCl)NCCCO1 (stereo not drawn) | inactive
COc1ccccc1N | inactive
O=[N+]([O-])c1ccccc1O | inactive
COP(=O)(OC)OC=C(Cl)Cl | inactive
